The values below come from PubChem BioAssay (NCATS).

Values without a mark were called inactive. Inconclusive results are not listed. Activity calls are given as the source filed them. Unless noted, calls come from the whole dose curve; as a rule, active = well fitted curve in the direction sought with a large enough effect; inconclusive = small, poorly fitted or top-dose-only effect, or another doubt; inactive = no such curve, though single readings can be large; an effect the other way counts as inactive or inconclusive. Where only a bound is given, the exact number is not on record here.

The nature of experiment [1]: Cell Viability - BJ (AID 421; calls by dose curve;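 note: potency is the fitted concentration of half-maximal effect; cells exposed to compound for 40 hours at 37 °C before readout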). Conditions: BJ fibroblast viability, qHTS. A digest of the protocol:
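Normal human BJ foreskin fibroblasts, 1500/well in complete medium, treated 40 hr at 37 °C. Cellular ATP by CellTiter-Glo luminescence; normalized to DMSO and 100 uM tamoxifen, AC50 from Hill fit.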
(In general: Quantitative high-throughput screening tests each substance at several concentrations.)

Experiment [2] in a line: Cell Viability - Jurkat (AID 426;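 active = dose-dependent loss of cell ATP signal giving a full or clear fitted curve, ranked by lower potency value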; note: potency is the fitted concentration of half-maximal effect). Conditions: qHTS. In short, it runs like this: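 qHTS, 1536-well; Jurkat E6-1, 5000 cells/well, complete medium; cpd 40 hr, 37 °C; CellTiter-Glo 20 min RT; luminescence. AC50 by Hill fit.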
A short description of experiment [3]: Cell Viability - Hek293 (AID 427;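 active = compounds whose dose-response curve shows a full or clear partial loss of cell viability, called from curve shape rather than a numeric limit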;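 note: potency is the fitted concentration of half-maximal effect; cells exposed to compound for 40 hours at 37 °C before reading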). The conditions noted are these: qHTS. A digest of the protocol: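 HEK293 cells in complete medium were exposed to compound for 40 hr at 37 °C, then cellular ATP was read by CellTiter-Glo luminescence. Data were normalized to DMSO (basal) and 100 uM tamoxifen (100% inhibition), and AC50 came from Hill fits.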
A short description of experiment [4]: Cell Viability - MRC5 (AID 434; calls by dose curve;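 note: potency is the fitted concentration of half-maximal effect; potency reflects cytotoxicity seen as loss of intracellular ATP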). The conditions noted are these: MRC5 lung fibroblast viability, qHTS. In short, it runs like this: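 MRC5 normal human lung fibroblasts, 1500 cells/well, exposed to compound for 40 hr at 37 C. Cellular ATP was read by CellTiter-Glo luminescence; data normalized to DMSO and 100 uM tamoxifen, with AC50 from Hill fits.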
Experiment [5] can be described thus: Cell Viability - SK-N-SH (AID 435; calls by dose curve;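 note: potency is the fitted concentration of half-maximal effect; compound exposure lasted 40 h at 37 °C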). The conditions noted are these: SK-N-SH neuroblastoma cell viability qHTS. A digest of the protocol:
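Cells seeded at 1500 per well and incubated 5 hr at 37 °C. Compound added, then 40 hr at 37 °C. CellTiter-Glo added, 20 min at room temperature, luminescence read.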

Experiment [6] addresses Mitogen-activated protein kinase 10 (Mus musculus) (UniProt Q61831). Put plainly: JNK3 AlphaScreen Assay (AID 530; active = well fitted curve in either direction with a large enough effect, not every such curve was filed as active;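 note: kinase came from lysate of stimulated human HepG2 cells; signal reports phosphorylation of biotinylated GST-cJun 1-79 at Ser73 with 10 µM ATP; % is set by controls: 0 for no effect and ±100 for the full control effect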). Conditions: JNK3 lysate, c-Jun phosphorylation; series mostly up to 57.1 µM. In short, it runs like this:
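Pre-activated (IL-1β/TNFα) JNK3 in HepG2 lysates phosphorylates biotin-GST-cJun(1-79), 10 uM ATP; anti-phospho-cJun(Ser73) AlphaScreen read at room temperature, pH 7.6 Tris buffer. Compounds pre-incubated 15 min as titrations.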
(In general: Alpha assays give light when donor and acceptor beads are brought close together.)

Experiment [7] in a line: Cell Viability - N2a (AID 540).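 Note: plate controls were DMSO alone for no effect and tamoxifen control for full effect; nearly all actives have a fitted effect of over 45% in size.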 Conditions: N2a mouse neuroblastoma cell viability; activity change, negative = cytotoxicity: at 92.2 µM (top of the series). In short, it runs like this:
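Luminescent ATP signal (CellTiter-Glo, 20 min at room temperature) served as the viability read-out after N2a cells were treated with compounds for 40 hours at 37 °C. Concentration-response data were fitted to the Hill equation for AC50.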

A short description of experiment [8]: Cell Viability - NIH 3T3 (AID 541).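 Note: plate controls were DMSO alone for no effect and tamoxifen positive control for full effect; nearly all actives have a fitted effect of over 25% in size.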 Conditions: NIH 3T3 cell viability, qHTS; activity change, negative = cytotoxicity: at 92.2 µM (top of the series). A digest of the protocol: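 Luminescent ATP signal (CellTiter-Glo) served as the viability read-out after NIH 3T3 cells were exposed to compounds over a concentration range for 40 hr at 37 °C. Hill-equation modelling of concentration-response data gave AC50.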

Experiment [9] can be described thus: Cell Viability - HUV-EC-C (AID 542). Note: % is set by controls: 0 for no effect and ±100 for the full control effect; nearly all actives have a fitted effect of over 35% in size. Conditions: HUV-EC-C endothelial cell viability, qHTS; series mostly up to 92.2 µM. A digest of the protocol: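 qHTS cytotoxicity: HUV-EC-C, 1000 cells/well, 5 hr settle, compound 40 hr 37 °C, CellTiter-Glo, luminescence. AC50 via Hill equation.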
The nature of experiment [10]: Cell Viability - H-4-II-E (AID 543). Note: % is set by controls: 0 for no effect and ±100 for the full control effect; nearly all actives have a fitted effect of over 35% in size. The conditions noted are these: H-4-II-E rat hepatoma viability; series mostly up to 92.2 µM. A digest of the protocol: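 Luminescent ATP signal (CellTiter-Glo) served as the viability read-out, with cytotoxicity seen as a concentration-dependent ATP drop. Cells were treated for 40 hours in complete medium. AC50 values derive from Hill-equation modelling.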

A short description of experiment [11]: Cell Viability - SH-SY5Y (AID 544). Note: nearly all actives have a fitted effect of over 55% in size. Conditions: SH-SY5Y neuroblastoma cell viability; viability change, negative = cytotoxic: at 92.2 µM (top of the series). A digest of the protocol:
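Luminescent ATP read-out (CellTiter-Glo) measures loss of viable SH-SY5Y neuroblastoma cells after 40 hr compound exposure at 37 °C. AC50 values derive from standard Hill modelling of qHTS concentration-response data.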

Experiment [12] can be described thus: Cell Viability - Renal Proximal Tubule (AID 545). Note: nearly all actives have a fitted effect of over 40% in size. The conditions noted are these: renal proximal tubule cells viability, primary cells of rat origin; series mostly up to 91.7 µM. In short, it runs like this:
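Cytotoxicity is scored as a concentration-dependent drop in cellular ATP in primary rat renal proximal tubule cells exposed for 40 hr. AC50 derives from Hill modelling.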

The nature of experiment [13]: Cell Viability - Mesenchymal (AID 546).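 Note: cells exposed to compound for 40 hours before reading.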 Conditions: mesenchymal cells viability, qHTS; series mostly up to 91.7 µM. A digest of the protocol: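 Human kidney mesenchymal cells from normal renal glomeruli, 1000 cells/well, rested 5 hr at 37 °C, then treated 40 hr at 37 °C in complete medium. Cellular ATP read by CellTiter-Glo luminescence; AC50 from Hill-equation fits.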

The nature of experiment [14]: Cellular Toxicity (caspase-3) HepG2 (AID 654).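 Note: cells exposed to compound for 16 hours before reading; 0% = DMSO alone and 100% = caspase signal from 100 µM tamoxifen.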 Conditions: HepG2 caspase-3 activation, luminescence; series mostly up to 92.2 µM. A digest of the protocol: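 Cells plated 5 hr at 37 °C, compound added, incubated 16 hr at 37 °C. Caspase-Glo 3/7 reagent followed, 20 min at room temperature, then luminescence read. Activation scored as signal increase; AC50 from Hill fit.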

Experiment [15] is described as follows: Cellular Toxicity (caspase-3) Jurkat (AID 655).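 Note: cells exposed to compound for 16 h at 37 °C before reading.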 The conditions noted are these: Jurkat caspase-3 activation, luminescence; caspase-3 activation: at 92.2 µM (top of the series), DMSO = 0%, tamoxifen = 100%. In short, it runs like this: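 Caspase 3/7 activation is scored as increased luminescence in Jurkat cells cultured with compound for 16 hours in complete medium. AC50 values come from Hill fits of qHTS concentration-response data normalized to DMSO and 100 uM tamoxifen controls.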

A short description of experiment [16]: Cellular Toxicity (caspase-3) HUV-EC-C (AID 656).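 Note: cells exposed to compound for 16 h.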 Conditions: HUV-EC-C cells, caspase-3 activation (apoptosis), vehicle = 0, 100 µM tamoxifen = 100%; series mostly up to 92.2 µM. In short, it runs like this:
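Read-out: luminescence proportional to caspase 3/7 activity, measured 20 min after adding Caspase-Glo 3/7 reagent. Cells (HUV-EC-C) had received compound for 16 hr at 37°C. Increases relative to DMSO and 100 uM tamoxifen gave concentration-response AC50 values.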

Experiment [17] can be described thus: Cellular Toxicity (caspase-3) SHSY5Y (AID 657).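 Note: cells exposed to compound for 16 hours at 37 °C.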 The conditions noted are these: SH-SY5Y caspase-3 activation, DMSO zero, 10 µM staurosporine = 100%; series mostly up to 91.7 µM. A digest of the protocol: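 Cells plated and incubated 5 h at 37 °C, dosed over a concentration range, incubated 16 h, then given Caspase-Glo 3/7 reagent for 1 h at room temperature before luminescence reading. Staurosporine (10 uM) defined full stimulation.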

A short description of experiment [18]: Cellular Toxicity (caspase-3) BJ (AID 658). Conditions: BJ fibroblasts, luminescence, normalized: DMSO 0%, staurosporine 100%; series mostly up to 91.7 µM. In short, it runs like this:
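BJ human foreskin fibroblasts, 1000 cells/well, treated 16 hours at 37 °C in complete medium; caspase 3/7 activity by Caspase-Glo luminescence after 1 hr at room temperature. Normalized to DMSO and 10 uM staurosporine; AC50 from Hill fits.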

The nature of experiment [19]: Cellular Toxicity (caspase-3) MRC-5 (AID 659).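 Note: cells exposed to compound for 16 h at 37 °C.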 The conditions noted are these: MRC-5 cells, luminescence, normalized: DMSO 0%, 10 µM staurosporine 100%; series mostly up to 91.7 µM. A digest of the protocol: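 MRC-5 human normal lung fibroblasts, 1500 cells/well, treated 16 h at 37 °C in complete medium. Caspase 3/7 measured by Caspase-Glo luminescence after 1 h at room temperature. Normalized to DMSO and 10 uM staurosporine; AC50 from Hill fit.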

Experiment [20] in a line: Cell Viability - HepG2 (AID 433; calls by dose curve;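 note: potency is the fitted concentration of half-maximal effect; potency for ATP loss meaning cytotoxicity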). The conditions noted are these: qHTS. In short, it runs like this:
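Cytotoxicity is scored as loss of intracellular ATP in HepG2 cells exposed to compounds for 40 h. Concentration-response curves, normalized to DMSO and 100 uM tamoxifen, give AC50 values.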

`C=CCOC(=O)COCCC(C)C`: the Potency in experiment [1], in experiment [2], in [3], in [4] and in experiment [5] was above 92 µM each time. Also, the result in experiment [6], in [16], in experiment [17], in [18] and in [19] was inactive. The activity change, negative = cytotoxicity in [7] is -4.01%. The Potency entry in experiment [8], in [9], in experiment [10], in experiment [11], in [12] and in experiment [13] was “inactive” each time. Further, in [14], the Potency entry was “inactive”. In addition, the caspase-3 activation in experiment [15] is -0.573%.
With `CC(C)C(C)C`, the Potency in experiment [1], in [2], in experiment [3], in experiment [4] and in experiment [5] was above 92 µM each time. Moreover, the result in [6], in [16], in experiment [17], in experiment [18] and in experiment [19] was inactive. Moreover, the activity change, negative = cytotoxicity in experiment [7] was 5.14%. The Potency entry in experiment [8], in experiment [9], in experiment [10], in [11], in experiment [12] and in experiment [13] was “inactive” throughout. Further, the Potency result in experiment [14] is “inactive”. In experiment [15], the caspase-3 activation was -0.000823%.
In the case of `O=[N+]([O-])c1cccc(C(F)(F)F)c1`, the Potency in experiment [1], in experiment [2], in [3], in experiment [20] and in experiment [5] was above 92 µM each time. The call in [6], in experiment [16], in [17], in experiment [18] and in experiment [19] was inactive. For the same molecule, the Potency result in experiment [8], in [9], in experiment [10], in experiment [11], in experiment [12] and in experiment [13] was “inactive” in each case. The Potency result in [14] was “inactive”. In addition, the caspase-3 activation in experiment [15] was 0.763%.
For the molecule `CC(C)Cc1nccs1`, the Potency in [1], in [2], in experiment [3], in [4] and in experiment [5] was above 92 µM throughout. The result in experiment [6], in experiment [16], in experiment [17] and in experiment [19] was inactive. Further, in experiment [7], the activity change, negative = cytotoxicity was 2.65%. Further, the Potency result in experiment [8], in experiment [9], in [10], in [11], in experiment [12] and in experiment [13] was “inactive” each time. For the same molecule, the Potency result in [14] was “inactive”. The caspase-3 activation in experiment [15] is 1.45%.
With `CC(C)(c1cc(Br)c(OCC(Br)CBr)c(Br)c1)c1cc(Br)c(OCC(Br)CBr)c(Br)c1` (stereo unspecified), the Potency in [1], in experiment [3], in experiment [20], in experiment [4] and in [5] was above 92 µM each time. Further, the outcome in experiment [6], in [16], in [17], in experiment [18] and in experiment [19] was inactive. Moreover, in experiment [7], the activity change, negative = cytotoxicity was 5.75%. The Potency entry in experiment [8], in [9], in experiment [10], in experiment [11], in experiment [12] and in experiment [13] was “inactive” each time. Also, the Potency result in experiment [14] is “inactive”. Besides, the caspase-3 activation in [15] is 99.2% (active).
As to `CC(=O)c1nccs1`, the Potency in [1], in experiment [3], in [4] and in experiment [5] was above 92 µM in each case. In addition, the result in [6], in [16], in [17], in experiment [18] and in [19] was inactive. Further, in [7], the activity change, negative = cytotoxicity is 2.98%. The Potency entry in experiment [8], in experiment [9], in experiment [10], in experiment [11], in experiment [12] and in [13] was “inactive” each time. Moreover, in experiment [14], the Potency entry is “inactive”. For the same molecule, the caspase-3 activation in experiment [15] is 0.174%.
